Measurements: PubChem BioAssay AID1159580 (chemical genetic matrix, 2015)
Where “and” joins values, the source holds several entries; their conditions need not be identical. Identical values can stand only once. Hit rate of the full screen: of about 5,500 compounds, about 2,000 (36%) were called active. Another 18% or so got no clear call; they are omitted. No stated cut-off is given here; in the data, active means normalized growth mostly below about 0.91 (no sharp cut-off); inconclusive means no clear call, values can overlap the other calls; inactive means mostly above about 0.92. This is one part of the list.

Assay: chemical genetic growth profiling, strain panel (AID 1159580);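 further: tested at 20 µM; growth read once vehicle control cultures reached saturation at 30 °C; 1 = growth at the plate median or of vehicle wells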
Conditions: growth OD

Measured: normalized growth

NS(=O)(=O)c1cc2c(cc1Cl)NC=NS2(=O)=O
inactive: S. cerevisiae deletion strains, locus YJR075W, strain HOC1, stronger effect = lower value 1.02 | S. cerevisiae deletion strains, locus YKL009W, strain mrt4, stronger effect = lower value 1.02 | S. cerevisiae deletion strains, locus YKL068W, stronger effect = lower value 0.998 | S. cerevisiae deletion strains, locus YKL085W, strain MDH1 (second series), stronger effect = lower value 0.998 | S. cerevisiae deletion strains, locus YKL085W, strain MDH1, stronger effect = lower value 0.998 | S. cerevisiae deletion strains, locus YKL160W, strain elf1, stronger effect = lower value 1.01 | S. cerevisiae deletion strains, locus YKL190W, strain CNB1, stronger effect = lower value 1.01 | S. cerevisiae deletion strains, locus YKR001C, strain vps1, stronger effect = lower value 0.988 | S. cerevisiae deletion strains, locus YKR026C, strain gcn3, stronger effect = lower value 0.98 | S. cerevisiae deletion strains, locus YKR091W, strain srl3, stronger effect = lower value 1.01 | S. cerevisiae deletion strains, locus YLL001W, strain dnm1, stronger effect = lower value 1.01 | S. cerevisiae deletion strains, locus YLL026W, stronger effect = lower value 0.99 | S. cerevisiae deletion strains, locus YLL041C, strain sdh2, stronger effect = lower value 1 | S. cerevisiae deletion strains, locus YLR027C, strain aat2, stronger effect = lower value 1.01 | S. cerevisiae deletion strains, locus YLR039C, strain RIC1, stronger effect = lower value 1.02 | S. cerevisiae deletion strains, locus YLR058C, strain SHM2, stronger effect = lower value 1.01 | S. cerevisiae deletion strains, locus YLR102C, strain apc9, stronger effect = lower value 0.99 | S. cerevisiae deletion strains, locus YLR113W, strain HOG1, stronger effect = lower value 0.939 | S. cerevisiae deletion strains, locus YLR221C, strain rsa3, stronger effect = lower value 0.994 | S. cerevisiae deletion strains, locus YLR258W, strain gsy2, stronger effect = lower value 1.01 | S. cerevisiae deletion strains, locus YLR262C, strain YPT6 (second series), stronger effect = lower value 1 | S. cerevisiae deletion strains, locus YLR262C, strain YPT6, stronger effect = lower value 1.02 | S. cerevisiae deletion strains, locus YLR268W, strain sec22, stronger effect = lower value 0.996 | S. cerevisiae deletion strains, locus YLR320W, strain mms22, stronger effect = lower value 0.988 | S. cerevisiae deletion strains, locus YLR330W, strain CHS5, stronger effect = lower value 1.01 | S. cerevisiae deletion strains, locus YLR342W, strain FKS1 (second series), stronger effect = lower value 1.02 | S. cerevisiae deletion strains, locus YLR342W, strain FKS1, stronger effect = lower value 0.999 | S. cerevisiae deletion strains, locus YLR357W, strain rsc2, stronger effect = lower value 0.985 | S. cerevisiae deletion strains, locus YLR370C, strain arc18, stronger effect = lower value 1 | S. cerevisiae deletion strains, locus YLR371W, strain rom2, stronger effect = lower value 0.997 | S. cerevisiae deletion strains, locus YLR384C, strain iki3, stronger effect = lower value 1.01 | S. cerevisiae deletion strains, locus YLR418C, strain cdc73, stronger effect = lower value 1.02 | S. cerevisiae deletion strains, locus YML016C, strain PPZ1, stronger effect = lower value 1 | S. cerevisiae deletion strains, locus YML032C, strain rad52, stronger effect = lower value 0.982 | S. cerevisiae deletion strains, locus YML120C, strain ndi1, stronger effect = lower value 0.994 | S. cerevisiae deletion strains, locus YML124C, strain tub3, stronger effect = lower value 0.996 | S. cerevisiae deletion strains, locus YMR058W, strain fet3, stronger effect = lower value 1 | S. cerevisiae deletion strains, locus YMR078C, strain ctf18, stronger effect = lower value 0.984 | S. cerevisiae deletion strains, locus YMR125W, strain sto1, stronger effect = lower value 0.998 | S. cerevisiae deletion strains, locus YMR129W, stronger effect = lower value 1 | S. cerevisiae deletion strains, locus YMR205C, strain PFK2, stronger effect = lower value 1 | S. cerevisiae deletion strains, locus YMR223W, strain ubp8, stronger effect = lower value 1 | S. cerevisiae deletion strains, locus YMR231W, strain pep5, stronger effect = lower value 0.999 | S. cerevisiae deletion strains, locus YMR263W, strain SAP30, stronger effect = lower value 1.02 and 0.996 | S. cerevisiae deletion strains, locus YMR307W, strain GAS1, stronger effect = lower value 0.978 and 1.01 | S. cerevisiae deletion strains, locus YNL067W, strain RPL9B, stronger effect = lower value 1.01 | S. cerevisiae deletion strains, locus YNL071W, strain lat1, stronger effect = lower value 0.999 | S. cerevisiae deletion strains, locus YNL128W, strain TEP1, stronger effect = lower value 1.02 | S. cerevisiae deletion strains, locus YNL153C, strain GIM3, stronger effect = lower value 1.02 | S. cerevisiae deletion strains, locus YNL175C, strain NOP13, stronger effect = lower value 0.975 | S. cerevisiae deletion strains, locus YNL183C, strain NPR1, stronger effect = lower value 0.907 | S. cerevisiae deletion strains, locus YNL197C, strain WHI3, stronger effect = lower value 0.969 | S. cerevisiae deletion strains, locus YNL209W, strain ssb2, stronger effect = lower value 1.01 | S. cerevisiae deletion strains, locus YNL224C, strain SQS1, stronger effect = lower value 0.987 | S. cerevisiae deletion strains, locus YNL233W, strain BNI4, stronger effect = lower value 1.02 | S. cerevisiae deletion strains, locus YNL248C, strain rpa49, stronger effect = lower value 1.04 | S. cerevisiae deletion strains, locus YNL250W, strain rad50, stronger effect = lower value 0.989 | S. cerevisiae deletion strains, locus YNL271C, strain bni1, stronger effect = lower value 0.982 | S. cerevisiae deletion strains, locus YNL298W, strain CLA4, stronger effect = lower value 1 | S. cerevisiae deletion strains, locus YNL307C, strain MCK1, stronger effect = lower value 1.01 | S. cerevisiae deletion strains, locus YNL322C, strain KRE1 (second series), stronger effect = lower value 1.01 | S. cerevisiae deletion strains, locus YNL322C, strain KRE1, stronger effect = lower value 1.01 | S. cerevisiae deletion strains, locus YNR049C, strain mso1, stronger effect = lower value 1.01 | S. cerevisiae deletion strains, locus YNR052C, strain pop2, stronger effect = lower value 0.996 | S. cerevisiae deletion strains, locus YOL006C, strain TOP1, stronger effect = lower value 1.05 | S. cerevisiae deletion strains, locus YOL012C, strain htz1 0.596 | S. cerevisiae deletion strains, locus YOL147C, strain pex11, stronger effect = lower value 1 | S. cerevisiae deletion strains, locus YOR001W, strain rrp6, stronger effect = lower value 1.02 | S. cerevisiae deletion strains, locus YOR061W, strain CKA2, stronger effect = lower value 1.01 | S. cerevisiae deletion strains, locus YOR069W, strain VPS5, stronger effect = lower value 1 | S. cerevisiae deletion strains, locus YOR070C, strain gyp1, stronger effect = lower value 1.01 | S. cerevisiae deletion strains, locus YOR080W, strain dia2, stronger effect = lower value 0.986 | S. cerevisiae deletion strains, locus YOR083W, strain WHI5 (second series), stronger effect = lower value 0.968 | S. cerevisiae deletion strains, locus YOR083W, strain WHI5, stronger effect = lower value 0.989 | S. cerevisiae deletion strains, locus YOR106W, strain vam3, stronger effect = lower value 1 | S. cerevisiae deletion strains, locus YOR136W, strain idh2, stronger effect = lower value 0.999 | S. cerevisiae deletion strains, locus YOR144C, strain elg1, stronger effect = lower value 0.998 | S. cerevisiae deletion strains, locus YOR184W, strain ser1, stronger effect = lower value 1 | S. cerevisiae deletion strains, locus YOR231W, strain MKK1, stronger effect = lower value 0.979 | S. cerevisiae deletion strains, locus YOR265W, strain rbl2, stronger effect = lower value 1 | S. cerevisiae deletion strains, locus YOR270C, strain vph1, stronger effect = lower value 1.02 | S. cerevisiae deletion strains, locus YOR290C, strain snf2, stronger effect = lower value 0.996 | S. cerevisiae deletion strains, locus YOR316C, strain cot1, stronger effect = lower value 1 | S. cerevisiae deletion strains, locus YPL051W, strain arl3, stronger effect = lower value 1 | S. cerevisiae deletion strains, locus YPL055C, strain LGE1, stronger effect = lower value 1.04 and 0.991 | S. cerevisiae deletion strains, locus YPL078C, strain atp4, stronger effect = lower value 1 | S. cerevisiae deletion strains, locus YPL106C, strain sse1, stronger effect = lower value 1.01 | S. cerevisiae deletion strains, locus YPL240C, strain hsp82, stronger effect = lower value 1 | S. cerevisiae deletion strains, locus YPL241C, strain CIN2, stronger effect = lower value 1.01 | S. cerevisiae deletion strains, locus YPL256C, strain CLN2, stronger effect = lower value 0.932 | S. cerevisiae deletion strains, locus YPR119W, strain clb2, stronger effect = lower value 0.997 | S. cerevisiae deletion strains, locus YPR141C, strain kar3, stronger effect = lower value 0.997 | S. cerevisiae deletion strains, locus YPR163C, strain tif3, stronger effect = lower value 0.998 | S. cerevisiae deletion strains, locus YPR167C, strain met16, stronger effect = lower value 1 | S. cerevisiae deletion strains, strain wtn01, stronger effect = lower value 1 | S. cerevisiae strains, strain wild type, stronger effect = lower value 1.02
